Sampled rows, rich in hits. Any-hit rate of the full collection: about 21%.
DT40 TDP1 no CPT – qHTS for Inhibitors of human tyrosyl-DNA phosphodiesterase 1 (TDP1): qHTS in cells in absence of CPT | DT40 Tdp1-/- hTDP1 cells, no CPT, ATP luminescence, 48 h | Potency, µM (highest dose often 46.2 µM), inactives show top-dose activity change, negative = growth inhibition, usual class: inhibitors | 15% of 420,000 active; further: potency means the concentration at half of the fitted maximal effect; nearly all actives have a fitted effect of over 55% in size
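Growth of hTDP1-complemented DT40 Tdp1-knockout cells is measured by ATP luminescence after at least 48 hr compound exposure at 37 °C, with DMSO substituting for the 20 nM CPT used in the parallel screen.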
ELG1 repair inh – blocks ELG1-dependent DNA repair in HEK293T cells | AID 504467 | Potency, µM (doses to about 46.1 µM), for inactives: top-dose activity change, negative = inhibition, most hits filed as inhibitors | HEK293T ELG1-luciferase reporter, luminescence, 16 h; DNA damage induced by 5-fluorouridine | 2.3% of 330,000 active; further: potency means the concentration at half of the fitted maximal effect; nearly all actives have a fitted effect of over 55% in size
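Cells (2,000 per well) received 5-fluorouridine plus test compound or DMSO and were incubated 16 hr at 37 °C, 5% CO2. Luciferase activity was read by luminescence 30 min after ONE-Glo addition; signal suppression marked inhibition of damage-induced ELG1 function.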
TDP1 cell CPT – DT40-hTDP1 cell growth loss with CPT | chicken DT40 Tdp1-/-;hTDP1 cells + 20 nM CPT, ATP luminescence, 48 h | Potency, µM (top dose mostly 46.2 µM), for the others: at the highest dose activity change, negative = growth inhibition, most hits filed as inhibitors | 12% of 420,000 active; further: potency means the concentration at half of the fitted maximal effect; nearly all actives have a fitted effect of over 55% in size
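Chicken DT40 Tdp1-/- cells stably complemented with human TDP1 were seeded at 400 cells/well in medium containing 20 nM camptothecin, exposed to pin-transferred compounds, and grown at 37 °C for at least 48 hr. Viability was read as ATP luminescence.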
IL-1B inflam inh – blocks inflammasome-driven IL-1 beta release. THP-1 LPS/ATP IL-1B secretion, AlphaLISA, 16 h; active compounds read low. activity change, % at 57.5 µM. 4.7% of 360,000 active; in the data active means activity change below about -50%; inconclusive means mostly about -30% to -49%
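THP-1 cells pretreated 1 hr with compounds (up to 57.5 uM final), then stimulated with LPS (250 ng/mL final) plus ATP (1.25 mM final); secreted IL-1B measured by AlphaLISA after 16 hr, decreased signal indicating inhibition.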
RORgamma inh – inhibitors of mouse ROR gamma transcriptional activity; Drosophila S2 Gal4-RORgamma UAS-luciferase reporter, 20 h; Potency, µM (titrated, usually from 53.6 µM), inactives show at the highest dose activity change, negative = inhibition, most hits filed as inhibitors; P51450; 5.4% of 310,000 active; AID 2551; further: potency means the concentration at half of the fitted maximal effect; nearly all actives have a fitted effect of over 60% in size
Target sequence (P51450 whole entry, looked up, the tested form may be a part): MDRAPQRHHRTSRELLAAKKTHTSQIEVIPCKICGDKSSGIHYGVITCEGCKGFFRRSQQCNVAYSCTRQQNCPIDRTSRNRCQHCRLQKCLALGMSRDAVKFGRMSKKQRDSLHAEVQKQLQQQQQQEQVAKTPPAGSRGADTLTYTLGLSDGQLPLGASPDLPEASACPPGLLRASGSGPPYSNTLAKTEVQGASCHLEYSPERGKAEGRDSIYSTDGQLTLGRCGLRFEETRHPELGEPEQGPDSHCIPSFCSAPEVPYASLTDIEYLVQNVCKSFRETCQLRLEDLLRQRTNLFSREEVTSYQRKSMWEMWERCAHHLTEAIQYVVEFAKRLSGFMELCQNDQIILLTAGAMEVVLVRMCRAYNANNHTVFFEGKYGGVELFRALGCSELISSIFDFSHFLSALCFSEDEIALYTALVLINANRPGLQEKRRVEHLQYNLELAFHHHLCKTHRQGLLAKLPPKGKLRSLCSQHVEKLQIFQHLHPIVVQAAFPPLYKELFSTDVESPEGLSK
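ROR gamma transcriptional activity was tracked as Gal4-UAS luciferase output in stably transfected Drosophila Schneider cells, with compound added 1 hr before 700 uM copper sulfate induction and a 20 hr ambient-temperature incubation.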
VP16 counter – counter-screen for ROR gamma inhibitors: Gal4-VP16 reporter | 3.5% of 310,000 active | Drosophila S2 Gal4-VP16 UAS-luciferase, luminescence, 20 h | AID 2546 | Potency, µM (highest dose often 53.6 µM), for inactives: at the highest dose activity, negative = inhibition, most hits filed as inhibitors;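 further: Gal4-VP16 expression switched on by copper sulfate through the metallothionein promoter; potency means the concentration at half of the fitted maximal effect; nearly all actives have a fitted effect of over 50% in size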
* marks the source's active call; other numbers are inactive results; u = inconclusive; x = no result shown; [ ] = another dose, or the depositor's remark. Unless noted, the call rests on the fitted dose curve; in most records, active means well fitted curve in the direction sought with a large enough effect; inconclusive means small, poorly fitted or top-dose-only effect, or another doubt; inactive means no such curve, though single readings can be large; an effect the other way counts as inactive or inconclusive. On the % scale 0 is the no-effect control and ±100 the full control effect.

SMILES	DT40 TDP1 no CPT	ELG1 repair inh	TDP1 cell CPT	IL-1B inflam inh	RORgamma inh	VP16 counter
Cc1ccccc1-c1n[nH]nc1C1=CC(=O)CC(C)(C)C1	-21%	x	-1%	-4	x	x
COc1ccc(C(=O)CSc2nc(C(C)(C)C)nc3ccccc23)cc1	21µM*	-13%	u	4	7%	-7%
Cc1oc(-c2ccc(C(=O)NCc3ccc(N(C)C)cc3)cc2)nc1COc1ccccc1	-26%	x	3%	x	x	x
Cc1cc(=O)n2nc(N3CCC(C(=O)Nc4cccc(Cl)c4C)CC3)sc2n1	11%	-7%	-13%	-11	-8%	2%
CC(=O)Nc1ccc(NC(=O)CSc2nnc(N)n2-c2ccccc2)cc1	-4%	x	11%	7	x	x
Cc1[nH]n(-c2ccccc2)c(=O)c1C=Nc1ccc(S(=O)(=O)N=C(N)N)cc1	-28%	u	-11%	10	15%	-6%
COc1ccc(NC(C)=O)cc1NS(=O)(=O)c1ccc2c(c1)OCCO2	5%	u	-4%	-3	x	x
COc1ccc(OC)c(NC(=S)N(CCc2c(C)[nH]c3ccc(C)cc23)Cc2cccs2)c1	u	-28%	u	-29	10µM*	17%
Cc1ccc(NC(=O)c2sc3nc4c(c(-c5ccco5)c3c2N)CCC4)cc1	u	-4%	u	8	u	-11%
CC(=O)c1ccc(-c2ccc(C(=O)Nc3nc(-c4ccccn4)cs3)o2)cc1	3.7µM*	18µM*	2.9µM*	161	x	x
CN(c1ncnc2c1c(-c1ccccc1)cn2-c1cccc(Cl)c1)C1CCCCC1	-29%	x	-16%	x	x	x
Cc1ccc(NC(=C(C#N)C#N)c2ccccc2)cc1	12µM*	x	u	2	x	x
O=[N+]([O-])c1cccc(/C=C/c2ccccn2)c1	7%	u	-1%	-30	u	27%
CCN(CC)S(=O)(=O)c1ccc2c(c1)c(=O)c(C(=O)NCCc1ccc(OC)c(OC)c1)cn2C	u	-28%	18µM*	-12	18%	-7%
COC(=O)c1c(C)oc2c1cc(NS(=O)(=O)c1c(C)cc(C)cc1C)c1ccccc12	21µM*	x	12µM*	x	x	x
COc1ccccc1-c1cc(NC(C)=O)c2ncc(-c3cccc(C(F)(F)F)c3)n2c1	21µM*	x	23µM*	-4	x	x
CCCNC(=O)N1N=C(c2ccc(N)cc2)c2cc3c(cc2C1C)OCO3 (stereo not drawn)	x	x	x	x	26%	1%
Cc1cccc(N/N=C/c2ccc(C)s2)c1	u	u	29µM*	6	-3%	2%
CCOc1ccccc1NC(=O)C1CCN(S(=O)(=O)c2cccc3nonc23)CC1	u	x	-12%	x	x	x
CC1(C)CC2CC(C)(CN2S(=O)(=O)c2ccc(F)cc2F)C1 (stereo not drawn)	5.8µM*	-2%	u	14	x	x
CCc1ccc2ncc3c(-c4ccc(C)cc4)nn(CC(=O)Nc4ccc(C)cc4)c3c2c1	1%	x	-15%	x	x	x
CC1=CC(C)(C)Nc2ccc(OC(=O)C(C)N3C(=O)c4ccccc4C3=O)cc21 (stereo not drawn)	2.6µM*	-21%	2.1µM*	0	u	11µM*
Cc1nn(-c2ccccc2)c(Cl)c1/C=N/Nc1ccc(Cl)c(C(=O)O)c1	u	u	-1%	55	u	u
COc1ccc(-c2cn3nc(N4CCCC(C(=O)Nc5cccc(Cl)c5C)C4)sc3n2)cc1 (stereo not drawn)	21µM*	x	u	x	x	x
O=C1CC(NCCc2ccccc2)C(=O)N1CCc1ccccc1 (stereo not drawn)	-1%	6%	4%	-2	4%	23%
SMILES	DT40 TDP1 no CPT	ELG1 repair inh	TDP1 cell CPT	IL-1B inflam inh	RORgamma inh	VP16 counter
COc1cc2ccccc2cc1C(=O)OCC(=O)N(C)c1c(N)n(Cc2ccccc2)c(=O)[nH]c1=O	u	u	u	-2	x	x
CCN(CC)S(=O)(=O)c1ccc(N2CCOCC2)c(NC(=O)c2cccc3ccccc23)c1	16µM*	u	26µM*	u	12%	3%
O=c1c2c(nc3c(-c4ccc(Cl)cc4)c[nH]n13)CCC2	4.6µM*	13µM*	2.3µM*	53	5µM*	u
CSCCC(C(=O)Nc1c(C)cccc1C)n1c(-c2cnc(C)cn2)nc2ccccc21 (stereo not drawn)	16µM*	x	u	-12	x	x
COc1ccc(OC)c(S(=O)(=O)Nc2ccc3c(c2)C(=O)OC3)c1	8.2µM*	u	12µM*	14	13%	-4%
O=C(Nc1cc(S(=O)(=O)N2CCOCC2)ccc1OCC(F)(F)F)C1=COCCO1	10%	u	-16%	-8	x	x
CCc1nc2c(OCc3cccc(Cl)c3)cccn2c1N(C)C(=O)c1ccc(OC)cc1	16µM*	x	u	0	x	x
CCCN1C(=O)SC(CC(=O)Nc2ccc(Br)cc2)C1=O (stereo not drawn)	13µM*	17%	u	-1	28%	0%
NS(=O)(=O)c1ccc(NN=C2CCN(Cc3ccccc3)CC2)c([N+](=O)[O-])c1	9%	4%	3%	18	u	u
CCC1(C2CCN(C(=O)c3cc(F)ccc3F)CC2)NC(=O)N(CCc2scnc2C)C1=O (stereo not drawn)	-7%	x	9%[9.04 µM]	x	x	x
